Not all results are given here.
aSyn UTR act: Activators working through SNCA 5'UTR binding (MLPCN); activity score, % (tested at 7.5 µM), hits read low; alpha-synuclein 5'UTR reporter, activators screen; AID 1814; 300,000 compounds, 7.1% hits; in the data active = activity score below about -60%
* hit, by the source's call.

Results for O=C(Nc1nc(-c2ccccc2)cs1)Nc1ccc(F)cc1F ?
aSyn UTR act: -63*

How did O=C(/C=C/c1ccc(OCCCF)cc1)Nc1ccnc(-c2ccncc2)n1 do in these assays?
aSyn UTR act: -209*

Results for CCC(=O)Nc1cccc(C(=O)/C=C/c2cc(Br)ccc2OC)c1 ?
aSyn UTR act: -125*

What do the screens show for `COc1cc(/C=N/NC(=O)c2ccoc2C)cc(OC)c1O`?
aSyn UTR act: -90*

What do the screens show for `CCCCCOc1ccc(CSc2n[nH]c(C)n2)cc1`?
aSyn UTR act: -171*

Results for Cc1cccc(OCC(=O)Nc2cccc3nsnc23)c1 ?
aSyn UTR act: -82*

Results for C/C(=N\NC(=O)c1ccc(CN2CCOCC2)cc1)c1ccc(NC(=O)c2ccccc2)cc1 ?
aSyn UTR act: -77*

What do the screens show for `Cc1c(NC(=S)Nc2ccccc2C(F)(F)F)cccc1[N+](=O)[O-]`?
aSyn UTR act: -65*

How did CCCc1ccc2oc(C(=O)N(Cc3nccn3C)C(C)C)c(C)c2c1 do in these assays?
aSyn UTR act: -73*

What do the screens show for `CCN(CC)c1ccc(C(=O)NNC(=O)c2cccn2C)cc1`?
aSyn UTR act: -115*

Results for COC(=O)c1ccc2c(c1)C(=O)/C(=C/c1ccc(C)cc1)O2 ?
aSyn UTR act: -143*

What do the screens show for `Cc1cccc(NC(=O)c2ccc3ccccc3n2)c1C`?
aSyn UTR act: -68*

What do the screens show for `COC(=O)N(C)c1nc2ccccc2s1`?
aSyn UTR act: -77*

How did Cc1ccnc(NC(=S)NC(=O)/C=C/c2ccco2)c1 do in these assays?
aSyn UTR act: -334*

Results for O=C(c1ccccc1)c1cc2ccccc2o1 ?
aSyn UTR act: -149*

What do the screens show for `C(#Cc1ccccc1)Cn1nnc2ccccc21`?
aSyn UTR act: -98*

How did Cc1ccc(-c2cc(-c3ccccc3Cl)[nH]n2)c(O)c1 do in these assays?
aSyn UTR act: -221*

What do the screens show for `O=C(NNc1nc2ccccc2s1)Nc1ccc(F)cc1`?
aSyn UTR act: -157*

What do the screens show for `CN(C)/C=C/C(=O)c1cnc(-c2cccc(Cl)c2)s1`?
aSyn UTR act: -146*

What do the screens show for `COCC(=O)Nc1ccc(C(C)C)cc1`?
aSyn UTR act: -69*

Results for CCOC(=O)c1cnn(-c2ccc(C)cc2)c1N ?
aSyn UTR act: -100*

Results for CN(C)C(CNC(=O)c1cc2ccccc2oc1=O)c1ccccc1 (stereo not drawn) ?
aSyn UTR act: -162*

What do the screens show for `COc1ccc(-c2cc(-c3ccccc3O)[nH]n2)cc1OC`?
aSyn UTR act: -154*

What do the screens show for `C=C1C(=O)C=C[C@]2(C)C[C@@H]3OC(=O)[C@](C)(O)[C@H]3C[C@@H]12`?
aSyn UTR act: -527*

Results for CC(C)c1cc(C(=O)NC2CCCCC2)no1 ?
aSyn UTR act: -148*

How did O=C(/C=C/Nc1cccc([N+](=O)[O-])c1)c1cccs1 do in these assays?
aSyn UTR act: -279*

How did CCSc1nnc(NC(=O)c2ccccn2)s1 do in these assays?
aSyn UTR act: 67

Results for C/C(=N\NC(=O)CSCc1ccc(Cl)cc1)c1ccc(NC(=O)c2ccccc2)cc1 ?
aSyn UTR act: -137*

What do the screens show for `Cc1cccc(-n2ccnc2SCC(=O)Nc2nccs2)c1`?
aSyn UTR act: -132*

Results for Cc1[nH]c2ccccc2c1C(=O)C(=O)Nc1ccc2c(c1)OCO2 ?
aSyn UTR act: -91*

How did COc1ccc(N=CC2=C(O)c3ccccc3C2=O)c(OC)c1 do in these assays?
aSyn UTR act: 63

Results for CCOC(=O)Nc1ccc(Oc2ccccc2)cc1 ?
aSyn UTR act: -96*

How did O=C(NC(=S)Nc1ccccc1Cl)c1ccco1 do in these assays?
aSyn UTR act: -112*

Results for CN(C)/C=C/C(=O)c1ccc(Oc2ccccc2)cc1 ?
aSyn UTR act: -136*

What do the screens show for `CCCCCCc1nnc(NC(=O)c2ccco2)s1`?
aSyn UTR act: -67*

What do the screens show for `Cc1ccc(O)c(N=CC2=C(O)c3ccccc3C2=O)c1`?
aSyn UTR act: -156*

How did COc1ccc(C(=O)/C=C/c2cccs2)c(OC(=O)c2cccc([N+](=O)[O-])c2)c1 do in these assays?
aSyn UTR act: -366*

How did CC(=O)Nc1nc2ccc(Br)cc2s1 do in these assays?
aSyn UTR act: -107*

How did CC(C)n1c(SCC(=O)N2c3ccccc3Sc3ccccc32)nc2c1c(=O)n(C)c(=O)n2C do in these assays?
aSyn UTR act: 58

What do the screens show for `COc1ccc(CC(=O)Nc2ccc(-c3cn4ccccc4n3)cc2)cc1OC`?
aSyn UTR act: -86*

What do the screens show for `O=C(NC(=S)NCC1CCCO1)c1ccc(Br)o1` (stereo not drawn)?
aSyn UTR act: -108*

What do the screens show for `COc1cc2c(cc1NC(=O)C(C)OC(=O)C1CC(=O)N(Cc3ccco3)C1)oc1ccccc12` (stereo not drawn)?
aSyn UTR act: -127*

Results for Fc1cc(F)c2nc(Nc3nc4cc5c(cc4s3)OCO5)sc2c1 ?
aSyn UTR act: -176*

Assay outcomes from PubChem.
